Measurements from PubChem BioAssay AID493214 (National Center for Advancing Translational Sciences (NCATS), 2011).
The source made the active and inactive calls. Calls come from the whole dose curve; as a rule, active = well fitted inhibition curve with a large enough effect; inactive = no such curve, though single readings can be large or run the other way.

biological target: 4'-phosphopantetheinyl transferase Sfp (Bacillus subtilis) (UniProt P39135); assay: Inhibitos of Bacillus subtilis Sfp phosphopantetheinyl transferase (PPTase): Dry Powder Followup; conditions: purified Sfp PPTase enzyme assay, dry powder retest; series mostly up to 114 µM
Sequence (P39135 whole entry, looked up): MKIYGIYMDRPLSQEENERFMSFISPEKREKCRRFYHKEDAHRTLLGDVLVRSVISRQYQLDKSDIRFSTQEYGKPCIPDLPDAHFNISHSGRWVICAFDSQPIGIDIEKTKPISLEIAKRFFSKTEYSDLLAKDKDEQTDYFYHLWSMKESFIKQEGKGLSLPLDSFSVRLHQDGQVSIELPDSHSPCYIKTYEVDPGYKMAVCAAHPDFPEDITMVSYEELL
From the text: The covalent attachment of a phosphopantetheinyl (4'-PP) arm to a variety of synthases and other proteins is a key posttranslational protein modification. The 4'-PP is installed on the proteins post-translationally from coenzyme A (CoA) on a conserved serine residue by action of phosphopantetheinyl transferase (PPTase) enzymes. Phosphopantetheinylation is essential for synthase activity, and removal of the PPTase gene precludes natural product synthesis in microorganisms, or in the case of fatty acid biosynthesis, renders the organism unviable. PPTase enzymes belong to a distinct structural superfamily. Within bacteria, these enzymes are grouped into two classes based upon primary structure, the AcpS-Type and Sfp-Type PPTases.
Sfp-type PPTases, corresponding to an activator of surfactin production in Bacillus subtilis, are responsible for modifying type I polyketide and nonribosomal peptide synthases of prokaryotes. Sfp-type PPTases are responsible for the activation of a variety of pathogen-associated virulence factors. […]
In search of small molecule Sfp-PPTase inhibitors, a fluorescence quenching assay was developed for detection of Bacillus subtilis Sfp-PPTase enzymatic activity in a miniaturized high-throughput format. […]
Inhibition of Sfp-PPTase was detected by recording the fluorescence intensity change over a 30-minute reaction period at a 525 nm excitation and 598 nm emission. […]
Three uL of reagents, consisting of buffer (in columns 3 and 4 as negative control) and Sfp-PPTase (in columns 1, 2, 5 - 48) were dispensed into 1,536-well Greiner black solid bottom plate. […] The plate was then centrifuged at 1000 rpm for 15 seconds, and the fluorescence intensity recorded on a ViewLux High-throughput CCD imager (Perkin-Elmer) using standard BODIPY optics (525 nm excitation and 598 nm emission). The plate was then incubated for 30 minutes, and a second read on the ViewLux was performed. The fluorescence intensity difference over the 30-minute period was used to calculate the respective reaction rate for each well.

outcome, inactive:
Clc1ccccc1-c1nn2c(-c3ccncc3)nnc2s1
Cn1c(SCC(=O)c2cc3ccccc3o2)nnc1-c1ccccc1
O=c1[nH]c2ccccc2n2c(-c3ccccc3)nnc12
